Tau FP inhib: qHTS for Inhibitors of Tau Fibril Formation, Fluorescence Polarization | Potency, µM (highest dose often 57.7 µM), actives largely listed as inhibitors | K18 P301L tau heparin fibrillization, Alexa594 FP, 6 h | actives 0.39% (n = 280,000) | AID 1468, 2008 | Microtubule-associated protein tau (Homo sapiens), P10636; further: nearly all actives have a fitted effect of over 55% in size
Target sequence (P10636 561-689 P618L limits assumed): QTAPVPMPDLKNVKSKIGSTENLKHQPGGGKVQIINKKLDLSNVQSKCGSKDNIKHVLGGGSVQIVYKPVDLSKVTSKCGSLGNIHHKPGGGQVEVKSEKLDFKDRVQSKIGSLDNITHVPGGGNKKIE
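Quantitative HTS format: compounds meet 15 uM recombinant K18 P301L tau and Alexa 594-tau tracer in 100 mM sodium acetate pH 7; 20 uM heparin triggers fibrillization at 37 C over 6 hr; FP gives the signal.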
ALDH1A1 block: qHTS Assay for Inhibitors of Aldehyde Dehydrogenase 1 (ALDH1A1) | Aldehyde dehydrogenase 1A1 (Homo sapiens), P00352 | Purified ALDH1A1, NADH fluorescence, propionaldehyde substrate | Potency, µM (highest dose often 75.3 µM), most hits filed as inhibitors | AID 1030, 2008 | actives 7.3% (n = 220,000); active means well fitted inhibition curve with a large enough effect, not every such curve was filed as active; inconclusive means small, poorly fitted or top-dose-only effect, or another doubt; inactive means no such curve, though single readings can be large or run the other way
Tau fluor cs: Counterscreen qHTS for Inhibitors of Tau Fibril Formation, Fluorescence Polarization. tau K18 P301L Alexa594 fluorescence, heparin fibrillization. Potency, µM (top dose mostly 57.7 µM). actives 0.93% (n = 280,000); further: nearly all actives have a fitted effect of over 55% in size
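Human tau K18 P301L (15 uM unlabeled, 0.24 uM Alexa 594-labeled) in 100 mM sodium acetate pH 7 with 20 uM heparin, 6 hr at 37 C. ThT 30 uM added, 1 hr ambient; Alexa 594 FP and total fluorescence read at 555/632 nm.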
HPGD inh: qHTS Assay for Inhibitors of HPGD (15-Hydroxyprostaglandin Dehydrogenase) | purified HPGD, NADH fluorescence kinetic, PGE2 substrate | Potency, µM, usual class: inhibitors | actives 4.3% (n = 150,000) | 15-hydroxyprostaglandin dehydrogenase [NAD(+)] (Homo sapiens), P15428; active means well fitted inhibition curve with a large enough effect, not every such curve was filed as active; inconclusive means small, poorly fitted or top-dose-only effect, or another doubt; inactive means no such curve, though single readings can be large or run the other way
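NADH formation kinetics: reaction with 30 uM PGE2 and 1 mM NAD+ (final), 20 nM enzyme, Tris-HCl pH 8 with Tween 20, after 15 min compound preincubation at room temperature. Fluorescence change, last versus first of five reads.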
Tau fibril ThT: qHTS for Inhibitors of Tau Fibril Formation, Thioflavin T Binding; Microtubule-associated protein tau (Homo sapiens), P10636; recombinant tau K18 P301L, heparin-induced fibrillization, ThT fluorescence; Potency, µM (titrated, usually from 57.4 µM), most hits filed as inhibitors; actives 2.1% (n = 270,000); AID 1460, 2008; further: nearly all actives have a fitted effect of over 55% in size
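ThT emission at 510 nm, taken 1 hr after adding 30 uM dye, quantifies aggregates formed when 20 uM heparin acts on human tau K18 P301L for 6 hr at 37 C.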
NPSR antagonist: qHTS Assay for Antagonists of the Neuropeptide S Receptor: cAMP Signal Transduction | actives 1% (n = 220,000) | Potency, µM (highest dose often 38.3 µM), most hits filed as inhibitors | Q6W5P4 | CHO-NPSR cells, cAMP TR-FRET, antagonist mode; further: nearly all actives have a fitted effect of over 50% in size
Target sequence (Q6W5P4 whole entry, looked up): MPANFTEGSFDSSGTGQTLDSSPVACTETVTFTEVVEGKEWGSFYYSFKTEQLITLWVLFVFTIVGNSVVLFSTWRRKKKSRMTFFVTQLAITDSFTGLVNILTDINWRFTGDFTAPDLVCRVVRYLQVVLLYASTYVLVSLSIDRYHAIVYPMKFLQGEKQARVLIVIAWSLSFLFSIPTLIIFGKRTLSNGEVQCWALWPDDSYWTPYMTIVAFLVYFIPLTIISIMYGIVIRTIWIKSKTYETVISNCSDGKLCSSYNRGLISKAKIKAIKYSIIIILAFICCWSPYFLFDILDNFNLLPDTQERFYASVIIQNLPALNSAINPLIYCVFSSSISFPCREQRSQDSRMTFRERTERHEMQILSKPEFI
Of the large screens only hits and unclear results are named; the others gave an inactive call; [ ] = another dose, or the depositor's remark. Rows were chosen to be rich in hits. Some 9.5% of all compounds tested hit in one or more screens of this group. Unless noted, the call rests on the fitted dose curve; in most records, active means well fitted curve in the direction sought with a large enough effect; inconclusive means small, poorly fitted or top-dose-only effect, or another doubt; inactive means no such curve, though single readings can be large; an effect the other way counts as inactive or inconclusive.

CN(C)c1ccc(CNC(=O)c2ccc(NC(=O)N3CCCCc4ccccc43)cc2)cc1	none (no result: ALDH1A1 block, HPGD inh, NPSR antagonist)
COc1ccc(-c2[nH]c(-c3cccc(OC)c3)nc2SCC(=O)NCc2ccco2)cc1	Tau FP inhib inconclusive, ALDH1A1 block inconclusive, Tau fluor cs 14.1µM[quencher], Tau fibril ThT inconclusive
CCc1ccccc1NC(=O)CSc1nnc([C@@H](N)Cc2ccccc2)o1	ALDH1A1 block inconclusive, Tau fibril ThT inconclusive
O=C(Nc1nc(-c2ccccn2)cs1)c1cc(Cl)ccc1[N+](=O)[O-]	ALDH1A1 block 10µM, Tau fibril ThT inconclusive (no result: HPGD inh)
CCCCC[C@H](O)/C=C/C=C\C/C=C\CCCCC(=O)O	none (no result: NPSR antagonist)
CCCCCCCC/C=C\C/C=C\C/C=C\CCCC(=O)NCCO	none (no result: NPSR antagonist)
COc1cc(CCC(=O)OCC(=O)NC2CCCC(C)C2C)cc(OC)c1OC (stereo unspecified)	ALDH1A1 block inconclusive (no result: HPGD inh)
Cc1ccc(/C=C2/NC(=O)N(c3ccccc3)C2=O)o1	Tau FP inhib inconclusive, ALDH1A1 block 10µM, Tau fibril ThT 25µM, NPSR antagonist inconclusive
O=C(/C(=N/N=C/c1ccc(O)c(O)c1)c1ccccc1)c1ccccc1	Tau fluor cs 13µM[quencher], Tau fibril ThT inconclusive
COc1ccc(N=C2C(=O)Nc3ccccc32)cc1	ALDH1A1 block inconclusive, Tau fibril ThT inconclusive
O=C(C1CCC1)N1CCc2cc(S(=O)(=O)NC3CCCC3)ccc21	HPGD inh 10µM
COC(=O)C1CCN(C2=C(NS(=O)(=O)c3ccc(Cl)cc3)C(=O)c3ccccc3C2=O)CC1	Tau fluor cs inconclusive, Tau fibril ThT 14µM (no result: ALDH1A1 block, HPGD inh)
CCOC(=O)N1CCC(NC(=O)Cn2cc3c(n2)CCC(C)C3)CC1 (stereo unspecified)	none
O=C(NC1=NCCS1)c1ccc2c(c1)C(=O)N(Cc1ccco1)C2=O	ALDH1A1 block 16µM
Cc1ccc(-c2c[nH]c(=S)n2-c2ccccc2F)cc1	ALDH1A1 block 2µM (no result: HPGD inh)
Oc1ccc(Cn2ccnc2)c2cccnc12	Tau fibril ThT inconclusive (no result: HPGD inh)
NS(=O)(=O)c1ccc(NC=C2C(=O)OC3(CCCCC3)OC2=O)cc1	ALDH1A1 block 1.89µM, HPGD inh 35.5µM
CC(=O)c1ccc(NCCC(=O)c2ccccc2)cc1	ALDH1A1 block 6.3µM (no result: HPGD inh)
CC(=O)c1ccc(Sc2ccccc2)cc1	ALDH1A1 block inconclusive, HPGD inh inconclusive
COc1ccc(-c2nnc(SCc3c(C)noc3C)n2N)cc1OC	none
CCOC(=O)c1sc(NC(=O)CSc2nc(C)cc(C)c2C#N)c(C#N)c1C	ALDH1A1 block inconclusive
O=C(Oc1cccc2c(O)cccc12)c1ccccc1	Tau fluor cs 13µM[quencher], Tau fibril ThT inconclusive, NPSR antagonist inconclusive
CCCn1nnc(NC(=O)c2ccc(Br)cc2)n1	NPSR antagonist inconclusive
O=[N+]([O-])c1cc(C(F)(F)F)ccc1NCCc1c[nH]c2ccccc12	Tau fluor cs 10µM[quencher], Tau fibril ThT 13µM, NPSR antagonist inconclusive
CCOC(=O)c1c(NC(=O)Cn2nnc(-c3ccc(Cl)cc3)n2)sc(CC)c1C	ALDH1A1 block inconclusive
COc1ccc(OC)c(-c2cc(C3CCN(c4ncccc4[N+](=O)[O-])CC3)[nH]n2)c1	ALDH1A1 block inconclusive, HPGD inh 14.1µM
CCOC(=O)c1c(NC(=O)c2cccs2)sc(C(=O)N(C)C)c1C	ALDH1A1 block 22µM, HPGD inh 16µM, Tau fibril ThT inconclusive
Cc1[nH]nc2c1C(c1ccccc1F)CC(=O)N2 (stereo unspecified)	ALDH1A1 block 22µM
Cn1c(NC(=O)Cc2cccc3ccccc23)cc(=O)n(C)c1=O	ALDH1A1 block 14µM (no result: HPGD inh)
Cc1cccc(NC(=O)CN2C(=O)N/C(=C/c3ccc(-c4cccc(C(=O)O)c4C)o3)C2=O)c1	none (no result: HPGD inh)
COCC(=O)N1CCC2(CC1)CN(c1ccncc1)C2	none (no result: Tau FP inhib, Tau fluor cs, Tau fibril ThT, NPSR antagonist)
O=C1[C@@H]2[C@H]3[C@H](O)[C@H](O)C/C(=N/OC[C@@H](O)COCc4ccco4)[C@H]3CC[C@H]2C(=O)N1c1ccc(F)cc1F	none (no result: HPGD inh, NPSR antagonist)
